Screens: PubChem BioAssay, several laboratories
Only some compounds are listed: those with a hit (about 3.1% of all), similar ones and a draw of the others.
BoNT-F LC inh – inhibitors of Botulinum neurotoxin F light chain protease. inhibition, % at 10 µM. AID 588497. 0.22% of 360,000 active. Multiplex microsphere protease cleavage assay, flow cytometry; in the data active = inhibition above about 35%, passing the limit was not always enough; inconclusive = no clear call, values can overlap the other calls; note: plate controls were buffer without enzyme for full effect and enzyme alone for no effect
BoNT A protease – inhibitors of Botulinum neurotoxin A light chain protease. multiplex microsphere protease substrate cleavage, flow cytometry. AID 588499. inhibition, % at 10 µM. 0.17% of 360,000 active; note: plate controls were buffer without enzyme for full effect and enzyme alone for no effect
Anthrax LF inh2 – inhibitors of Bacillus anthracis lethal factor protease; multiplex microsphere protease cleavage assay, LF; inhibition, % at 10 µM; AID 588501; 0.12% of 360,000 active; P15917; note: plate controls were buffer without enzyme for full effect and enzyme alone for no effect
Target sequence (P15917 whole entry, looked up): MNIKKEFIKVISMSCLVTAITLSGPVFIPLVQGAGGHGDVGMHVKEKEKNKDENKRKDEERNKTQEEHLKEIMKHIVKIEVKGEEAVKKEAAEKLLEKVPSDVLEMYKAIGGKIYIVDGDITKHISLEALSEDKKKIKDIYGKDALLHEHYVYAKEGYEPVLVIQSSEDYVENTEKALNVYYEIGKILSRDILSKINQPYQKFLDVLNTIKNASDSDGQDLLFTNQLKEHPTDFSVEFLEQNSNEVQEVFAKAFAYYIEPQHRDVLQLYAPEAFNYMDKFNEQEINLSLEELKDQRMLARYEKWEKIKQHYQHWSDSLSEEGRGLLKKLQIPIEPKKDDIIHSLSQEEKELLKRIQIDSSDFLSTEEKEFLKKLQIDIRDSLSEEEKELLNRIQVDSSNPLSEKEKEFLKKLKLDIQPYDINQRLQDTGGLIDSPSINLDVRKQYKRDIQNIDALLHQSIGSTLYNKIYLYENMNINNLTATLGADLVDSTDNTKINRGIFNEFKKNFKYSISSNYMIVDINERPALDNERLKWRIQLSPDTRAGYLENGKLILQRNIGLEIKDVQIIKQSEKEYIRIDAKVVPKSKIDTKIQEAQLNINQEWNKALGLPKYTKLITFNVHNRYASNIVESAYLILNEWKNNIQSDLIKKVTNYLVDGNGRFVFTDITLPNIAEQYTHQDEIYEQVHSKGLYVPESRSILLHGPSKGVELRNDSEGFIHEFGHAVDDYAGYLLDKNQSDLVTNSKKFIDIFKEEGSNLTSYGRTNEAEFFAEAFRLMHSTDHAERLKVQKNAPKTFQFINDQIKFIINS
Bead autofluor – flagged as autofluorescent in microsphere protease counterscreen. compound autofluorescence counterscreen, microsphere flow cytometry; hits give high values. fluorescence intensity (concentration not given with the values). 3.1% of 360,000 active. AID 624483; in the data active = fluorescence intensity above about 16000; inconclusive = no clear call, values can overlap the other calls
SSB-PriA inh – blocks PriA binding to SSB C-terminal tail | AlphaScreen SSBct-PriA binding, biotinylated peptide | inhibition, % at 33 µM | 0.6% of 430,000 active | AID 1272365; in the data active = inhibition mostly above about 37%, no sharp cut-off; inactive = mostly below about 20%;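 note: plate controls were negative control peptide for no effect and reference peptide for full effect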
Starred values were filed as active, the others as inactive. Cut-off read from the data, not from the text of the source, unless noted: active = inhibition above about 30%; inconclusive = no clear call, values can overlap the other calls; inactive = below that.

Screening Cc1ccc(NC(=O)C(C)Oc2cccc(Br)c2)c([N+](=O)[O-])c1 (stereo unspecified) returned SSB-PriA inh 49*.
For COc1c(C)cc(Br)cc1C(=O)Nc1ccccc1C the results were BoNT-F LC inh -3, BoNT A protease -1, Anthrax LF inh2 -2, Bead autofluor 4677 and SSB-PriA inh -7.
`O=S(=O)(Cc1ccc(Cl)cc1)c1ccc(NCCCc2ccco2)nn1` gave SSB-PriA inh -8.
Screening Cc1ccc(Cc2nnc(NC(=O)c3cccc(N4C(=O)CCC4=O)c3)o2)cc1 returned SSB-PriA inh -5.
CC1(C)N=C(N)NC(Nc2cccc(Br)c2)=N1 was read as BoNT-F LC inh 1, BoNT A protease 0, Anthrax LF inh2 6, Bead autofluor 4508 and SSB-PriA inh -14.
c1ccc(C2=NNC(=NCc3ccc4c(c3)OCO4)SC2)cc1 was read as BoNT-F LC inh -15, BoNT A protease -1, Anthrax LF inh2 -3, Bead autofluor 9817 and SSB-PriA inh 47*.
Screening CS(=O)(=O)c1cccc(S(=O)(=O)NCc2ccco2)c1 returned SSB-PriA inh 2.
`CC(C)CNC(=S)NNC(=O)c1ccc2c(c1)OCO2` gave BoNT-F LC inh -6, BoNT A protease -5, Anthrax LF inh2 -7, Bead autofluor 17145* and SSB-PriA inh -12.
For COc1ccc(-c2c3c(nc4sc(C(=O)Nc5nsc(-c6ccc(Cl)cc6)n5)c(N)c24)CC(C)(C)CC3=O)cc1 the results were SSB-PriA inh -7.
Screening CCOC(=O)c1ccc(NC(=O)CSc2nc(=O)n(CCCN(C)C)c3c2CCC3)cc1 returned SSB-PriA inh -8.
Screening O=C(NCC1(c2cccs2)CC1)c1ccc(C(F)(F)F)cc1 returned SSB-PriA inh -5.
`O=C(c1cccc(S(=O)(=O)N2CCCC2)c1)N1CCN(c2ccccc2)CC1` gave BoNT-F LC inh -2, BoNT A protease -2, Anthrax LF inh2 -1, Bead autofluor 21121* and SSB-PriA inh 3.
Screening COc1ccccc1CNC(=O)c1ccccc1NS(C)(=O)=O returned BoNT-F LC inh 0, BoNT A protease 0, Anthrax LF inh2 0, Bead autofluor 20558* and SSB-PriA inh -4.
Screening COCCn1c(=NC(=O)c2ccc3c(c2)CCCC3)sc2cc(S(C)(=O)=O)ccc21 returned SSB-PriA inh -7.
Cc1cnc(C(=O)Nc2ccc(F)cc2)cn1 was read as BoNT-F LC inh 6, BoNT A protease 3, Anthrax LF inh2 2, Bead autofluor 21955* and SSB-PriA inh 4.
Screening COCCCN(C(C)=O)c1nc(-c2ccc(OC)cc2)cs1 returned BoNT-F LC inh 3, BoNT A protease 3, Anthrax LF inh2 -1, Bead autofluor 21678* and SSB-PriA inh -15.
`Cc1ccccc1NC(=O)Cn1nnc(-c2ccc(N3CCOCC3)cc2)n1` gave BoNT-F LC inh -4, BoNT A protease inconclusive, Anthrax LF inh2 -6, Bead autofluor 22327* and SSB-PriA inh -18.
`Cc1ccc(S(=O)(=O)N2CCCC(c3nnc(COc4ccccc4)o3)C2)cc1C` (stereo unspecified) gave SSB-PriA inh -8.
`Cc1ccc(C(=O)C2CCN(CC(=O)Nc3ccc(N(C)C)cc3)CC2)cc1` gave BoNT-F LC inh -5, BoNT A protease inconclusive, Anthrax LF inh2 -1, Bead autofluor 21202* and SSB-PriA inh 9.
CCOC(=O)CN(C(=O)Cn1nnc(-c2ccc(C)cc2)n1)C(CC)C(=O)NC1CCCC1 (stereo unspecified) was read as BoNT-F LC inh 0, BoNT A protease 0, Anthrax LF inh2 -6, Bead autofluor 22718* and SSB-PriA inh -15.
Screening CCc1ccc(OCC(=O)Nc2cccc3c2CCCC3)cc1 returned BoNT-F LC inh -5, BoNT A protease 0, Anthrax LF inh2 -3, Bead autofluor 2515 and SSB-PriA inh 51*.
Screening CN(C)C(CNC(=O)C(=O)NC1CCCCC1)c1ccco1 (stereo unspecified) returned SSB-PriA inh 0.
For COc1ccc(S(=O)(=O)N=C2C=C(Nc3ccc(O)cc3)C(=O)c3ccccc32)cc1 the results were SSB-PriA inh 40*.
`O=C1/C(=C\c2ccco2)SC(=S)N1Cc1ccccc1` gave BoNT-F LC inh 15, BoNT A protease 44*, Anthrax LF inh2 34*, Bead autofluor 4535 and SSB-PriA inh -3.
`O=C(CCNC(=O)c1ccc(Br)o1)NCc1ccc(Cl)cc1` gave BoNT-F LC inh -1, BoNT A protease -1, Anthrax LF inh2 -1, Bead autofluor 20990* and SSB-PriA inh 3.
COc1cccc(NC(=O)CN2C(=O)NC(c3ccccc3)(c3ccccc3)C2=O)c1 was read as BoNT-F LC inh -14, BoNT A protease 1, Anthrax LF inh2 2, Bead autofluor 3893 and SSB-PriA inh 1.
O=C(Cn1nc(-c2cccc(Cl)c2)ccc1=O)Nc1ccc(C(=O)NC2CC2)cc1 was read as BoNT-F LC inh 0, BoNT A protease 0, Anthrax LF inh2 -2, Bead autofluor 3872 and SSB-PriA inh -7.
For O=c1[nH]c(-c2ccccn2)cs1 the results were SSB-PriA inh 63*.
`CCOC(=O)Oc1ccc2c(=O)c(Oc3cc(C)cc(C)c3)coc2c1` gave BoNT-F LC inh 2, BoNT A protease inconclusive, Anthrax LF inh2 -1, Bead autofluor 22166* and SSB-PriA inh -13.
`COc1ccc(Cl)c2c(=O)c3c([nH]c12)CCN(CC(=O)NCc1ccc(SC)cc1)C3` gave SSB-PriA inh 0.
`COc1ccc(NC(=O)c2c(-c3c(F)cccc3Cl)noc2C)cc1[N+](=O)[O-]` gave SSB-PriA inh 66*.
For Cc1noc(C)c1CC(=O)Nc1ccc2c(c1)OCC(C)(C)C(=O)N2CCC(C)C the results were SSB-PriA inh -47.
For O=C(CC1CCCCN1S(=O)(=O)c1ccccc1)Nc1ccc(F)cc1 (stereo unspecified) the results were SSB-PriA inh 17.
Screening O=c1[nH]c(SCc2n[nH]c(=S)n2-c2ccccc2)nc2sc3c(c12)CCCC3 returned SSB-PriA inh 4.
